CD40 NFkB inh – CD40 pathway inhibition in BL2 cells; BL2 NF-kB luciferase reporter, CD40L-induced, 4 h; inhibition, % at 10 µM; 83,000 tested, 0.94% active;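 active = mean inhibition of at least 50% with a set share of replicates also reaching that level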;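 note: 0% = neutral control wells and 100% = IKK inhibitor VII at 50 µM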
Active calls of the source: *; ! = not active in a repeat; [ ] = another dose, or the depositor's remark. This is one part of a sample in which hits are shown more often than they occur.

SMILES	CD40 NFkB inh
O=C1C=CC2C3C(=O)N(c4ccccc4)C(=O)C3C1N2Cc1ccccc1 (configuration not stated)	100.0*
CCOC(=O)c1c(SCCN2CCCCC2)n(-c2ccccc2)c(=S)n(-c2ccccc2)c1=O	95.4*
COc1cccc(S(=O)(=O)Nc2ccc3c(c2)[C@@H]2C[C@@H](CC(=O)NCc4ccccc4F)O[C@H](CO)[C@@H]2O3)c1	6.1[25 µM]
COc1ccc(CCNC(=O)COC(=O)c2cccs2)cc1	1.4
N#Cc1cccc(-c2ccc(C3[C@H]4CNC[C@@H]3N4Cc3ccc4c(c3)OCO4)cc2)c1 (some centres not stated)	74.5*!
CCS(=O)(=O)N1Cc2ccccc2CC1C(=O)Nc1nc2ccccc2s1 (configuration not stated)	61.4*
O=C(NC1CCC1)[C@@H]1[C@@H](CO)[C@@H]2Cn3c(cccc3=O)[C@H]1N2Cc1cc(F)ccc1F	3.2[25 µM]
CN1c2ccc(Br)cc2[C@H]2[C@H](CCN2C(=O)C2CCCCC2)[C@H]1CO	-1.0
Cc1ccccc1NC(=O)c1nc(S(C)(=O)=O)ncc1Cl	104.4*
CC(C)(C)[S@@](=O)N1Cc2cc(C(=O)N[C@@H]3CCN(Cc4ccccc4)C3)nc(-c3cccc(-c4cncnc4)c3)c2[C@H]1CCO	-5.5
COc1ccccc1-c1cn(CC[C@@H]2CC[C@H](NC(=O)C3CCCC3)[C@@H](CO)O2)nn1	-2.2
CC(OC(=O)c1ccccn1)C(=O)Nc1ccc2c(c1)OCCO2 (configuration not stated)	-1.0
O=C(Nc1ccc2c(c1)OCCO2)c1ccccn1	77.9*
COc1nnc(-c2ccc(C)c(S(=O)(=O)NCC3CCCO3)c2)c2ccccc12 (configuration not stated)	-0.1
Cc1cccnc1NC(=O)c1ccc2c(c1)OCCO2	-30.2
CC(C)(C)C(=O)COC(=O)c1ccc(N)c([N+](=O)[O-])c1	-64.7
O=S(=O)(c1cccc(F)c1)N1[C@@H]2CNC[C@H]1C2c1ccc(/C=C/c2ccccc2)cc1 (some centres not stated)	-19.7
O=C(Cc1cccnc1)N1CC(=O)N2[C@H](CO)[C@@H](c3ccc(C#CC4CCCC4)cc3)[C@H]2C1	-0.9
CN(C)Cc1csc(NC(=O)Nc2cccc(Cl)c2)n1	-12.8
COCC#Cc1ccc([C@@H]2[C@H](CO)N3C(=O)CN(C(=O)C4CCCCC4)C[C@@H]23)cc1	-24.3[25 µM]
COc1ccc(-c2cc(C(=O)N3CCCC3)no2)cc1OC	-79.8
O=C(C1CCOCC1)N1CC(=O)N2[C@H](C1)[C@H](c1ccc(C#CCc3ccccc3)cc1)[C@@H]2CO	75.0*[25 µM]
CCN(C[C@@H]1[C@@H](c2ccccc2)[C@@H](CO)N1CC1CC1)C(=O)c1ccccc1F	0.0[25 µM]
CN(C)CC(=O)Nc1ccc2c(c1)[C@H]1C[C@@H](CC(=O)NCc3cccc(F)c3)O[C@H](CO)[C@H]1O2	-8.1[25 µM]
O=C(c1ccccn1)N1[C@@H](CO)[C@@H](c2ccccc2)C12CN(Cc1ccccc1F)C2	3.1[25 µM]
SMILES	CD40 NFkB inh
CCC(=O)Nc1cc(-c2nn(C)c(=O)c3ccccc23)ccc1N1CCCCC1	48.4*
N#Cc1ccc(-c2ccc([C@H]3[C@@H](CO)N4C(=O)CNC[C@H]34)cc2)cc1	-10.6[25 µM]
COc1ccc2c3c(n(C)c2c1)[C@H](CO)N(C(=O)C1CC1)CC31CCN(C(=O)C2CCOCC2)CC1	5.3
C[C@@H](N)C(=O)N[C@H]1CCC2C3CC=C4C[C@@H](O)CC[C@]4(C)C3CC[C@@]21C (some centres not stated)	2.1
CO[C@@H]1CN(C)C(=O)c2cc(NC(=O)c3cccc(F)c3)ccc2OC[C@@H](C)NC[C@H]1C	-2.4
O=C(Nc1cccc(-c2nc3ccccc3s2)c1)c1ccc2c(c1)OCO2	-36.6
CCC(=O)NC[C@@H]1[C@@H](c2ccc(C3=CCCCC3)cc2)[C@@H](CO)N1C(=O)C1CC1	-4.9
Cc1noc(C)c1S(=O)(=O)N(C)C[C@H]1OCc2ccccc2-c2c(n(C)c3ccccc23)C(=O)N([C@@H](C)CO)C[C@H]1C	65.2*[25 µM]
CCc1nc2ccccc2n1Cc1ccc(OC)c(OC)c1	4.8
N#C[C@@H]1[C@@H](c2ccc(C#Cc3cccnc3)cc2)[C@@H](CO)N1C(=O)C1CCCC1	-4.5
COc1ccc2c3c([nH]c2c1)[C@H](CO)N(C(=O)Nc1c(C)noc1C)CC31CCN(CC2CCCC2)CC1	4.0
Oc1ccc(CN2CCN(c3ccccc3)CC2)c2cccnc12	-12.9
CC(C)NC(=O)Nc1ccc2c(c1)CC(=O)N(C)C[C@H](C)[C@H](CN(C)C(=O)NC(C)C)O2	4.3
CC(=O)Nc1cccc2c1O[C@H](CN(C)S(C)(=O)=O)[C@H](C)CN(C)C2=O	6.8
N#C[C@H]1[C@@H](c2ccc(C#Cc3ccccc3F)cc2)[C@@H](CO)N1C(=O)C1CCCC1	15.0
Cc1nnc(NC(=O)c2ccc(N3CCCC3=O)cc2)s1	-39.4
CS(=O)(=O)N1[C@@H]2CN(CC(F)(F)F)C[C@H]1C2c1ccc(Br)cc1 (some centres not stated)	6.1
Cc1ccc(NC(=O)c2ccc3c(c2)NC(=O)CS3)nc1	-23.1
CC(C)C[C@@H]1COCc2cn(nn2)CC[C@H](Cc2ccc(-c3ccccc3)cc2)C(=O)N1	-3.5
C[C@H]1CN([C@@H](C)CO)C(=O)c2cc(NS(=O)(=O)c3ccc(Cl)cc3)ccc2O[C@H]1CN(C)CC1CCCCC1	16.8[25 µM]
O=C(C1CCOCC1)N1CC(=O)N2[C@H](CO)[C@H](c3ccc(C#CCc4ccccc4)cc3)[C@@H]2C1	-10.7[25 µM]
CN1c2ccc(-c3cccc(F)c3)cc2[C@@H]2[C@@H](CCN2C(=O)C2CCC2)[C@H]1CO	-18.9[25 µM]
Cc1ccc(/C=C2/CNC/C(=C\c3ccc(C)cc3)C2=O)cc1	65.3*[25 µM]
COc1cccc(C(=O)Nc2ccc3c(c2)OC[C@@H](C)NC[C@@H](C)[C@H](OC)CN(C)C3=O)c1	6.3
COc1ccccc1-c1cn(CC[C@H]2CC[C@H](NC(=O)C3CCCC3)[C@H](CO)O2)nn1	-0.1
SMILES	CD40 NFkB inh
CC(=O)NC[C@H]1[C@H](c2ccc(C3=CCCCC3)cc2)[C@H](CO)N1C(=O)NC(C)C	-0.1
C[C@H](CO)N1C[C@H](C)[C@H](CN(C)Cc2cccnc2)OCc2cnnn2CCCC1=O	-5.4[25 µM]
Cc1cc(Sc2nnc(/N=C/N(C)C)s2)c2ccccc2n1	83.6*
O=C(c1ccccc1F)N1C[C@@H]2[C@H](c3ccccc31)[C@@H](CO)N2Cc1ccc2c(c1)OCO2	15.1[25 µM]
COC(=O)CCCSc1nccn1-c1ccccc1	-8.1
CC(C)c1ccc(NC(=O)Nc2nc(C(N)COCc3ccccc3)cs2)cc1 (configuration not stated)	57.0*
COc1ccc(C=C(C(=O)c2ccccc2)C(=O)c2ccccc2)cc1	-98.6
COC(=O)c1nn(-c2ccccc2)c(-c2ccccc2)c1C(=O)c1ccccc1	7.4
O=C(C1CCC1)N1CC[C@@H]2[C@H](CO)Nc3ccc(C4=CCCCC4)cc3[C@@H]21	-47.3[25 µM]
Cc1ccc(/C=C/c2nc3ccccc3s2)s1	74.7*
Cc1cccc(-c2ccc([C@H]3[C@@H](CO)N4CCCCN(S(=O)(=O)c5ccccc5F)C[C@@H]34)cc2)c1	-1.2[25 µM]
Cc1ccc(S(=O)(=O)CS(=O)(=O)c2ccc(C)cc2)cc1	1.6
COc1cc(N(C)C)ccc1C=c1c2ccccc2n2c1cc(-c1ccccc1)[n+]2C	100.9*
Cc1ccccc1S(=O)(=O)N(C)C[C@@H]1OCc2ccccc2-c2ccccc2C(=O)N([C@H](C)CO)C[C@H]1C	12.9
C[C@H]1CN([C@@H](C)CO)C(=O)c2c(c3ccccc3n2C)-c2ccccc2CO[C@@H]1CN(C)Cc1ccc(Oc2ccccc2)cc1	24.3[25 µM]
N#Cc1ccc(-c2ccc3c(c2)[C@H]2[C@H](CCN2C(=O)C2CC2)[C@@H](CO)N3)cc1	68.1*
COc1ccc2c3c(n(C)c2c1)[C@H](CO)N(S(=O)(=O)c1cn(C)cn1)CC31CCN(C)CC1	10.6[25 µM]
COc1ccc(C(=O)N2CCC(N3CCN(c4ccccc4)CC3)CC2)cc1	3.2
C[C@@H]1CN(C)C(=O)c2cccc(N(C)C)c2O[C@@H]1CN(C)C	5.5

Compound activity from PubChem BioAssay.
